This is part of a sample that, as a whole, favours compounds with a hit. Of some 83,000 tested, about 20% had one in any assay.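 Single-concentration screen, 48 h exposure, 96-well plates. Endpoint: percent growth. Below 10 = active.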 Active and inactive are the calls of the source.
How the values were obtained:
Assay in all cases: NCI-60 one-dose screen, 48 h (100 = growth as untreated, 0 = no growth, -100 = all killed)
Conditions in all cases: 10 µM unless noted
[1] = system: SR leukemia
[2] = system: RPMI-8226 leukemia
[3] = system: OVCAR-8 ovarian
[4] = system: OVCAR-5 ovarian
[5] = system: OVCAR-4 ovarian
[6] = system: SK-OV-3 ovarian
[7] = system: IGROV1 ovarian
[8] = system: OVCAR-3 ovarian
[9] = system: HS 578T breast
[10] = system: NCI/ADR-RES ovarian

Measured: growth

COc1cc(/C=N/NC(=O)c2cnn3c2NC(c2ccccc2)C3)ccc1Oc1ccccc1 (stereo not given)
inactive: [1] 18% | [2] 56.1% | [3] 30.7% | [4] 59.6% | [5] 31.7% | [6] 27.6% | [7] 33.8% | [9] 37.8% | [10] 41.3%
active: [8] -23.4%

NC(=S)N1N=C(c2ccccc2)CC1c1cn(-c2ccccc2)nc1-c1ccc(OCc2ccccc2)cc1 (stereo not given)
inactive: [1] 109% | [2] 90.9% | [3] 96.4% | [4] 104% | [5] 109% | [6] 112% | [7] 113% | [8] 110% | [9] 96.3% | [10] 112%

C=CC(=O)N[C@@H](/C=C/C(=O)OCC)Cc1ccc(-c2cc(Cl)cc(Cl)c2)cc1
inactive: [3] 16.8% | [4] 55.8% | [5] 10.7% | [6] 26.7% | [7] 36.2% | [8] 13.5% | [9] 40.3%
active: [1] 7.26% | [2] -2.44% | [10] 8.7%

C=C1C(=O)O[C@H]2[C@H]1CC/C(C(=O)NCCCCCNC(=O)/C1=C/CC[C@@]3(C)O[C@H]3[C@H]3OC(=O)C(=C)[C@@H]3CC1)=C\CC[C@@]1(C)O[C@@H]21
inactive: [1] 83.6% | [2] 95.5% | [3] 103% | [4] 93.9% | [5] 116% | [6] 120% | [7] 101% | [8] 103% | [9] 104% | [10] 103%

Cc1ccc(-c2csc(NC(=O)CSc3nc(-c4ccccc4)cc(=O)[nH]3)n2)cc1
inactive: [1] 101% | [2] 78.3% | [3] 94.2% | [4] 95.8% | [5] 105% | [6] 92.4% | [7] 77.2% | [8] 101% | [9] 90.6% | [10] 93.4%

CCCOC(=O)N[C@H]1CCc2cc(OC)c(OC)c(OC)c2-c2ccc(SC)c(=O)cc21
inactive: [3] 23.6% | [4] 33.9% | [5] 40.5% | [6] 42.7% | [7] 17.5%
active: [1] 4.77% | [2] 5.39% | [8] -42.1% | [9] 5.68% | [10] 5.94%

CCOC(=O)Nc1ccc(-c2ccc3c(c2)NC(=O)/C3=C\c2ccc[nH]2)cc1
inactive: [1] 19.3% | [2] 100% | [3] 105% | [4] 72.8% | [5] 45% | [6] 91% | [7] 94.1% | [8] 106% | [9] 106% | [10] 102%

O=C(N/N=C/c1cc2ccccc2n2nnnc12)Nc1ccccc1
inactive: [1] 87.4% | [2] 101% | [3] 103% | [4] 106% | [5] 108% | [6] 112% | [7] 112% | [8] 111% | [9] 109% | [10] 105%

CC(=O)N1c2ccccc2NC2=C(C(=O)NC2(C)C)C1c1ccco1 (stereo not given)
inactive: [1] 29.1% | [2] 63.1% | [3] 100% | [4] 95.1% | [5] 93.8% | [6] 95.6% | [7] 56.7% | [8] 97.1% | [9] 83.3% | [10] 102%

O=C(NCCNc1nccc(-c2c(-c3cccc(F)c3)nc3sccn23)n1)c1ccc(Cl)cc1
inactive: [1] 46.5% | [2] 62.4% | [3] 55.1% | [4] 88.3% | [5] 77.9% | [6] 80.9% | [7] 22.5% | [8] 75.7% | [9] 74.8% | [10] 74.3%

CCOC(=O)[C@@H](C)C[C@H](Cc1ccccc1)NC(=O)c1csc([C@@H](C[C@H](C(C)C)N(C)C(=O)[C@@H](NC(=O)[C@H]2C[C@H](O[Si](C)(C)C(C)(C)C)CCN2C)C(C)C)OC(C)=O)n1
active: [1] -13.9% [9.25 µM] | [2] -32.7% [9.25 µM] | [3] -2.84% [9.25 µM] | [4] 9.08% [9.25 µM] | [6] -2.86% [9.25 µM] | [8] 1.08% [9.25 µM] | [9] -17.7% [9.25 µM] | [10] -3.17% [9.25 µM]
inactive: [5] 17.3% [9.25 µM] | [7] 15.7% [9.25 µM]

Cc1cc2nc3c4cc([N+](=O)[O-])ccc4n(CCN(C)C)c3nc2cc1C
active: [1] -16.7% | [2] -36.4% | [3] 8.77% | [4] -8.87% | [5] 9.25% | [6] 8.97% | [7] -33.6% | [10] -13.4%
inactive: [9] 20.7%

C=C(C)[C@@H]1CC[C@]2(C(=O)N[C@H](CO)Cc3ccccc3)CC[C@]3(C)[C@H](CC[C@@H]4[C@@]5(C)CCCNC(C)(C)[C@@H]5CC[C@]43C)[C@@H]12
active: [1] -56.8% | [2] -49.3% | [3] -76.3% | [4] -93.5% | [5] -80.9% | [6] -96.2% | [7] -78.8% | [8] -95.9% | [9] -60.5% | [10] -67.6%

O=C(Cc1ccc(/C=C/C(=O)c2ncc[nH]2)cc1)Nc1ccc(Cl)cc1
active: [1] 0.986% | [2] -29.2% | [3] -6.61% | [8] -4.9% | [9] 5.07%
inactive: [4] 41.7% | [5] 37.5% | [6] 64.3% | [7] 27.9% | [10] 19.5%

CN1C(=O)NC(c2ccc3c(c2)OCO3)C=C1c1ccccc1 (stereo not given)
inactive: [1] 23.3% | [2] 65.5% | [3] 93.6% | [4] 93.9% | [5] 97.5% | [6] 94.1% | [7] 78.7% | [9] 101% | [10] 98.8%

CC(C)N1C(=O)S/C(=C2/SC(=O)N(C(C)C)C2=O)C1=O
inactive: [1] 103% | [2] 93.9% | [3] 104% | [4] 101% | [5] 97.4% | [6] 127% | [7] 98.9% | [8] 106% | [9] 99.7% | [10] 103%

Brc1ccc(Nc2csc(-c3ccccn3)n2)cc1
inactive: [1] 97.3% | [2] 98% | [3] 98.6% | [4] 76.6% | [5] 101% | [6] 82.8% | [7] 63.4% | [8] 95.7% | [9] 92.4% | [10] 93.5%

CCCOc1ccc(/C=N/Nc2cc(C)nc3ccc(Br)cc23)cc1
active: [1] -1.3%
inactive: [2] 58.9% | [3] 88.2% | [4] 111% | [5] 88.1% | [6] 90.9% | [7] 90.4% | [8] 99.8% | [9] 106% | [10] 97.2%

Cc1ccc(C(=O)/C(=C\c2ccc([N+](=O)[O-])cc2)S(=O)Cc2ccc(F)cc2)cc1 (stereo not given)
inactive: [3] 12.5% | [4] 37.3% | [5] 30.6% | [6] 102% | [9] 21.9% | [10] 26.8%
active: [1] 7.86% | [2] -21.3% | [7] -16.8% | [8] 9.09%

CCNC(=O)Oc1ccc(/C(=C(\C)c2ccccc2)c2ccc(OCCN(CC)CC)cc2)cc1
inactive: [1] 26.1% | [2] 74.6% | [3] 78.3% | [4] 88.2% | [5] 80.8% | [6] 83.9% | [7] 84.3% | [9] 69% | [10] 85%

COc1cc2nc(-c3ccc(C(F)(F)F)cc3)cc(OCCCN3CCCC3)c2cc1OC
inactive: [1] 19.4% | [2] 21.6% | [3] 48.7% | [4] 56.9% | [5] 57.1% | [6] 88.6% | [7] 36.2% | [8] 64.8% | [9] 64.4% | [10] 46.4%

N#C/C(=C\c1ccc([N+](=O)[O-])s1)c1nc2cc(Br)ccc2s1
inactive: [4] 20.5% | [6] 10.1%
active: [1] -18.3% | [2] -43.5% | [3] -19.7% | [5] -11.6% | [7] -32.7% | [8] -28.6% | [10] -28.5%

O=C1Nc2cc(-c3cccc([N+](=O)[O-])c3)ccc2/C1=C/c1ccc[nH]1
inactive: [1] 11.3% | [2] 81.3% | [3] 101% | [4] 48.8% | [5] 45.4% | [6] 59.6% | [7] 54.5% | [8] 70.6% | [9] 102% | [10] 99.2%

CCOC(=O)c1cc(C(=O)c2ccc(OC)c(OC)c2)n2ccc(/C=C/c3cc[n+](CC(=O)c4ccc(OC)c(OC)c4)cc3)cc12
inactive: [1] 92.2% | [2] 81.4% | [3] 95.5% | [4] 99.9% | [5] 90.9% | [6] 102% | [7] 88.6% | [8] 102% | [9] 102% | [10] 98.6%

CN1CCC(=C(c2ccccc2)c2ccccc2)C(c2ccccc2)C1 (stereo not given)
inactive: [1] 96.5% | [2] 103% | [3] 99.3% | [4] 90% | [5] 104% | [6] 115% | [7] 81.7% | [8] 113% | [9] 103% | [10] 83.4%

CC/C(=C\c1ccc(OC)cc1)C(=O)c1ccc(OC)cc1
inactive: [1] 108% | [2] 32.2% | [3] 74% | [4] 103% | [5] 77.2% | [6] 106% | [7] 67.2% | [9] 99.9% | [10] 86.7%

From PubChem BioAssay (NCI)
